Inconclusive results are not listed. The source made the active and inactive calls. The calls were made as follows: active = hit-call score of the fitted dose curve at least 0.9, where 1 is the maximum; inconclusive = response in the unintended direction; inactive = score below 0.9.
molecular target: Nuclear receptor subfamily 1 group I member 2 (Homo sapiens) (UniProt O75469); assay: NVS_NR_hPXR: NovaScreen (NVS) Nuclear Receptor Binding Assay for human Pregnane X Receptor (PXR) (AID 2283365);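 also: a drop in FRET signal versus DMSO baseline means the compound binds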
Protocol: NVS_NR_hPXR is a biochemical, single-readout assay that uses extracted gene-proteins in a cell-free assay. Measurements were taken 2 hours after chemical dosing in a 384-well plate.NVS_NR_hPXR is one of one assay component(s) measured or calculated from the NVS_NR_hPXR assay. It is designed to make measurements of fluorescent resonance energy transfer, a form of binding reporter, as detected with fluorescent resonance energy transfer signals by Time-Resolved Fluorescence Resonance Energy Transfer (TR-FRET) technology.Data from the assay component NVS_NR_hPXR was analyzed into 1 assay endpoint. This assay endpoint, NVS_NR_hPXR, was analyzed in the positive analysis fitting direction relative to DMSO as the negative control and baseline of activity. Using a type of binding reporter, loss-of-signal activity can be used to understand changes in the binding as they relate to the gene NR1I2. Furthermore, this assay endpoint can be referred to as a primary readout, because the performed assay has only produced 1 assay endpoint. To generalize the intended target to other relatable targets, this assay endpoint is annotated to the nuclear receptor intended target family, where the subfamily is non-steroidal.
Binding assays used specific radioligands (tritiated, iodinated) with non-radioactive competitive displacement ligands in agonist or antagonist protocols (as indicated) and various reference compounds and inhibitors to titrate specific binding to receptors and transporters. Most enzyme assays (CYPs, kinases, phosphatases, proteases, HDACs) used recombinant protein and specific substrates (fluorescence mostly, some colorimetric and radioactive) and inhibitors, followed by a biochemical separation of substrate and product. All assays for the biochemical HTS were initially run in duplicate at a single concentration (10 uM for CYP450 assays and 25 uM for all others). […] Each assay was run with positive and negative controls, and concurrent controls on every plate. The follow-up (secondary) screen tested active chemical-pairs in concentration series, as well as a few additional assays not tested in the primary screen, some selected negative inactives, and several cases re-run in the concentration series for confirmatory purposes.

Chain of Nuclear receptor subfamily 1 group I member 2 (Homo sapiens) (O75469 whole entry, looked up): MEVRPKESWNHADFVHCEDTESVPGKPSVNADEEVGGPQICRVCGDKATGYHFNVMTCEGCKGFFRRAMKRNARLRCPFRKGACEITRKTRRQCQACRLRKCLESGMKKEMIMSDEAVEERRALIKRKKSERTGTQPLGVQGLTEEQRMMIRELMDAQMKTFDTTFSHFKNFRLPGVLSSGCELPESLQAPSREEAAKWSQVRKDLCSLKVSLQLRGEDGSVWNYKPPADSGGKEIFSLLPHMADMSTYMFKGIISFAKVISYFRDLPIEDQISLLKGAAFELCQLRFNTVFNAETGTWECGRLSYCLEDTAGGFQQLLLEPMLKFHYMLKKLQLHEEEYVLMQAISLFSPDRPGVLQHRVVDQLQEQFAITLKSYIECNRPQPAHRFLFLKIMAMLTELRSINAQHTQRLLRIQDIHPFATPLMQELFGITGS

SMILES | outcome | AC50
C1CCC(NC2CCCCC2)CC1 | inactive | 
CC(C)C1CCC(Cc2ccc(Cl)cc2)C1(O)Cn1cncn1 (stereo not given) |  | 15.5 µM (active)
C[C@]12CCC(=O)C[C@@H]1CC[C@@H]1[C@@H]2CC[C@]2(C)[C@@H](O)CC[C@@H]12 | inactive | 
C[C@H]1CCCC(=O)CCC/C=C/c2cc(O)cc(O)c2C(=O)O1 |  | 0.969 µM (active)
COc1cc(OC)nc(NC(=O)NS(=O)(=O)c2ncccc2C(=O)N(C)C)n1 | inactive | 
COP(=O)(OC)O/C(=C\Cl)c1cc(Cl)c(Cl)cc1Cl |  | 25 µM (active)
CC(=O)[O][Hg][c]1ccccc1 |  | 5.37 µM (active)
CCOP(=S)(OCC)SCSP(=S)(OCC)OCC | inactive | 
O=C1C2(Cl)C3(Cl)C4(Cl)C(Cl)(Cl)C5(Cl)C3(Cl)C1(Cl)C5(Cl)C24Cl (stereo not given) | inactive | 
CC12CC1(C)C(=O)N(c1cc(Cl)cc(Cl)c1)C2=O (stereo not given) | inactive | 
CC1(C)CCC(Cc2ccc(Cl)cc2)C1(O)Cn1cncn1 (stereo not given) | inactive | 
CC(C#N)CCC#N (stereo not given) | inactive | 
Oc1cccc2cccnc12 | inactive | 
Fc1ccc(C2(Cn3cncn3)OC2c2ccccc2Cl)cc1 (stereo not given) | inactive | 
C[C@]12CC[C@H](O)CC1=CC[C@@H]1[C@@H]2CC[C@]2(C)C(=O)CC[C@@H]12 | inactive | 
NNC(=S)NN | inactive | 
CCOP(=S)(OCC)Oc1nc(Cl)c(Cl)cc1Cl | inactive | 
[O-][Cl+2]([O-])O | inactive | 
OCc1ccco1 | inactive | 
Clc1ccc(COC(Cn2ccnc2)c2ccc(Cl)cc2Cl)cc1 (stereo not given) |  | 9.83 µM (active)
CC1(C)Cc2cccc(O)c2O1 | inactive | 
O=C(Nc1ccc2[nH]ccc2c1)c1cc2cc(F)ccc2n1Cc1cccc(F)c1 | inactive | 
Cc1ccccc1C(=O)Nc1cccc(OC(C)C)c1 |  | 7.03 µM (active)
CC(C)(c1ccccc1)c1ccc(O)c(C(C)(C)c2ccccc2)c1 | inactive | 
Cc1ccccc1N | inactive | 
C=C(C)C(=O)[O][Sn]([CH2]CCC)([CH2]CCC)[CH2]CCC | inactive | 
Clc1ccc(C2(Cn3cncn3)CC(Br)CO2)c(Cl)c1 (stereo not given) |  | 19.8 µM (active)
C=CC#N | inactive | 
CCC[CH2][Sn]([CH2]CCC)([CH2]CCC)[O]C(=O)c1ccccc1 |  | 14.6 µM (active)
C[C@@H]1C[C@@H]([C@H](O)CC2CC(=O)NC(=O)C2)C(=O)[C@@H](C)C1 | inactive | 
